High-throughput results from PubChem BioAssay.
esBAF inh = inhibitors of esBAF chromatin remodeling in mouse ES cells | reporter increase, % at 12.5 µM | 350,000 tested, 2% active | Bmi1-luciferase knock-in reporter, 24 h; 100% = twice the neutral-well signal; in the data active = activation above about 40%;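 also: 0% = median of the plate's neutral control wells and 100% = double that signal; a rise in the Bmi1 reporter signal indicates esBAF inhibition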
Vif inh = blocks HIV Vif function. HEK293T cells, Vif self-association by quenched fluorescence, imaging, 24 h. inhibition, % at 7.49 µM. 340,000 tested, 0.35% active; in the data active = inhibition above about 50%, passing the limit was not always enough
NadD inh = inhibitors of Staphylococcus aureus NadD | purified NadD enzyme, colorimetric absorbance read-out | 360,000 tested, 0.78% active | AID 602399 | inhibition, % at 20 µM; in the data active = inhibition above about 26%
SMARCA2 activ = activators of SMARCA2 function. MG213 cells, MMTV-luciferase reporter, dexamethasone, overnight. activation, % at 9.1 µM. 370,000 tested, 1% active. AID 652017; in the data active = activation above about 7.8%;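 also: 0% = vehicle wells and 100% = reference activator wells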
SKN-1 block = C. elegans SKN-1 inhibition | C. elegans VP596 Pgst-4::GFP/RFP ratio, acrylamide-induced, 24 h | inhibition, % at 21.8 µM | 360,000 tested, 0.49% active;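 active = interference check ratio from 0.5 to 1.5 plus GFP to RFP signal ratio inhibition reaching or exceeding a fixed threshold, cut at about 30% in these data, passing the limit was not always enough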
NR3A LBD binder = modulates the human NR3A ligand-binding domain | NR3A LBD differential scanning fluorimetry, Tm shift; 0% = protein alone, 100% = glycine-bound protein | Tm shift relative to glycine control, % at 25 µM | 340,000 tested, 2.5% active;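 active = melting temperature shift of at least 10% of the positive control shift, at one fixed dose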
Active calls of the source: *. Only some compounds are listed: those with a hit (about 5.2% of all), similar ones and a draw of the others.

Results for CCN1CCN(c2nc3c(c(=O)[nH]c(=O)n3C)n2CCSc2nc3ccccc3s2)CC1 ?
esBAF inh: -1; Vif inh: 6; NadD inh: 7; SMARCA2 activ: -2; SKN-1 block: 1; NR3A LBD binder: -1

Results for CO[C@@H]1CN(C)C(=O)c2cc(NC(=O)NC(C)C)ccc2OC[C@H](C)N(CCC(F)(F)F)C[C@H]1C ?
esBAF inh: 4

What do the screens show for `CCOC(=O)C1CCN(C(=O)Cn2ncc3c([nH]c4ccccc43)c2=O)CC1`?
esBAF inh: -3; Vif inh: 12; NadD inh: -5; SMARCA2 activ: -2; SKN-1 block: 8; NR3A LBD binder: 13*

Results for O=C1C=CC(=O)c2c(O)c(N3CCN(CCO)CC3)c(Cl)c(O)c21 ?
esBAF inh: -80; Vif inh: 127*; NadD inh: 50*; SMARCA2 activ: -9; SKN-1 block: 32; NR3A LBD binder: -4

How did O=C(NCc1cccs1)c1noc2c1CCCC2 do in these assays?
esBAF inh: 21; Vif inh: -5; NadD inh: -6; SMARCA2 activ: 2; SKN-1 block: -7; NR3A LBD binder: 11*

How did O=C(N[C@H]1/C=C\[C@@H](O)CCCC1)OCc1ccccc1 do in these assays?
esBAF inh: 70*; Vif inh: -2; NadD inh: -1; SMARCA2 activ: 7; SKN-1 block: 1; NR3A LBD binder: -2

Results for COc1ccc(-c2ccc3n(c2=O)C[C@@H]2[C@@H](CO)[C@H](C(=O)NCC4CC4)[C@H]3N2S(C)(=O)=O)cc1 ?
esBAF inh: -6

What do the screens show for `O=C(C[C@H]1C=C[C@@H](NS(=O)(=O)c2ccc(F)cc2)[C@H](CO)O1)NCCc1ccncc1`?
esBAF inh: -3

How did O=C(c1cc(-c2ccc(Cl)cc2)on1)N1CCOCC1 do in these assays?
esBAF inh: -35; Vif inh: 19; NadD inh: -3; SMARCA2 activ: 1; SKN-1 block: -13; NR3A LBD binder: -2

Results for O=C(CC(F)(F)F)N1C[C@H]2[C@@H](c3ccccc31)[C@@H](CO)N2C(=O)C1CCCC1 ?
esBAF inh: -2

How did CC(/C=N/NC(=O)c1cc(-c2ccncc2)nc2ccccc12)=C\c1ccco1 do in these assays?
esBAF inh: 2; Vif inh: 32; NadD inh: 18; SKN-1 block: -8; NR3A LBD binder: -2

How did C[n+]1ccccc1/C=C/c1ccc2ncccc2c1 do in these assays?
esBAF inh: 71*; Vif inh: -8; NadD inh: 9; SMARCA2 activ: -1; SKN-1 block: 11; NR3A LBD binder: 1

What do the screens show for `Cc1noc(C)c1NC(=O)N(C)C[C@@H]1Oc2ccc(NC(=O)Cc3cn(C)c4ccccc34)cc2C(=O)N([C@H](C)CO)C[C@H]1C`?
esBAF inh: -6

What do the screens show for `Cc1ccc2nc(-c3ccc(NS(=O)(=O)c4ccc(F)c(F)c4)cc3)sc2c1`?
Vif inh: -7; NadD inh: -5; SMARCA2 activ: 4; SKN-1 block: 9; NR3A LBD binder: 36*

How did N#C/C(=C\c1ccc(-c2ccc(Br)cc2)o1)C(=O)NCCc1c[nH]c2ccccc12 do in these assays?
Vif inh: 0; NadD inh: 22; SMARCA2 activ: -2; SKN-1 block: 10; NR3A LBD binder: 27*

How did COc1ccccc1CC(=O)Nc1ccc2c(c1)OC1(CCCC1)O2 do in these assays?
esBAF inh: 52*; Vif inh: 7; NadD inh: -3; SMARCA2 activ: 0; SKN-1 block: 4; NR3A LBD binder: 2

Results for Cc1cccc2cc(/C=N/Nc3ccc(C(=O)O)cc3)c(Cl)nc12 ?
Vif inh: -4; NadD inh: 7; SMARCA2 activ: 6; SKN-1 block: 1; NR3A LBD binder: -4

Results for C[C@@H]1CN([C@H](C)CO)C(=O)c2cc(C#CC3CCCCC3)cnc2O[C@@H]1CN(C)S(=O)(=O)c1ccc(F)cc1 ?
esBAF inh: -7

Results for CC(C)(C)c1nnc(NS(=O)(=O)c2cc(Cl)ccc2Cl)s1 ?
esBAF inh: -1; Vif inh: 6; NadD inh: 0; SMARCA2 activ: 5; SKN-1 block: -4; NR3A LBD binder: 2

How did Clc1ccc(/C=N/Nc2ncnc3ccccc23)cc1Cl do in these assays?
esBAF inh: 74*; Vif inh: -10; NadD inh: 1; SMARCA2 activ: 4; SKN-1 block: 7; NR3A LBD binder: 17*

What do the screens show for `O=C(Nc1ccccc1)Nc1cccc2cccnc12`?
esBAF inh: 85*; Vif inh: -13; NadD inh: -4; SMARCA2 activ: 2; SKN-1 block: 17; NR3A LBD binder: 13*

Results for CC(C)c1ccc(NC(=O)c2n[nH]c(=O)c3ccccc23)cc1 ?
esBAF inh: 60*; Vif inh: -2; NadD inh: 8; SMARCA2 activ: 3; SKN-1 block: 3; NR3A LBD binder: 4

What do the screens show for `Cc1noc(C)c1S(=O)(=O)N(C)C[C@H]1OCCCC[C@@H](C)Oc2ccc(NC(=O)Nc3cccc4ccccc34)cc2C(=O)N([C@@H](C)CO)C[C@@H]1C`?
esBAF inh: 7

How did CCCN1C[C@@H](C)[C@@H](OC)CN(C)C(=O)c2ccc(NC(=O)CC(F)(F)F)cc2OC[C@@H]1C do in these assays?
esBAF inh: 4

What do the screens show for `Cc1cc(C)n2nc(SCC3COc4ccccc4O3)nc2n1` (stereo not given)?
esBAF inh: 63*; Vif inh: 0; NadD inh: 3; SMARCA2 activ: 6; SKN-1 block: 15; NR3A LBD binder: -3

How did CC(C)C#Cc1ccc2c(c1)O[C@@H](CN(C)C)[C@@H](C)CN([C@H](C)CO)S2(=O)=O do in these assays?
esBAF inh: -6

What do the screens show for `C[C@@H]1CN([C@H](C)CO)C(=O)c2cccc(NC(=O)Nc3ccccc3)c2O[C@H]1CN(C)S(=O)(=O)c1cccs1`?
esBAF inh: 8

How did CCCCC1=CC2=CC(=O)C(C)(OC(=O)CC)C(=O)C2=CN1CCOC (stereo not given) do in these assays?
esBAF inh: 4; Vif inh: -1; NadD inh: 6; SKN-1 block: 21; NR3A LBD binder: 61*

Results for Cc1[nH]n(-c2ccc(Cl)cc2)c(=O)c1/C=N/c1nnc(-c2ccccc2)s1 ?
Vif inh: -2; NadD inh: 3; SMARCA2 activ: 1; SKN-1 block: 6; NR3A LBD binder: -5

How did O=C(/C=C/c1ccc(OC(F)F)cc1)Nc1cccc(S(=O)(=O)N2CCOCC2)c1 do in these assays?
esBAF inh: 11; Vif inh: -8; NadD inh: -8; SMARCA2 activ: 3; SKN-1 block: 12; NR3A LBD binder: 20*

What do the screens show for `COc1cc(Cl)ccc1OCc1cc(C(=O)N(C)Cc2nnc(C)o2)no1`?
esBAF inh: 28; Vif inh: -1; NadD inh: -3; SMARCA2 activ: 1; SKN-1 block: 3; NR3A LBD binder: 10*
